# Screens: PubChem BioAssay, National Center for Advancing Translational Sciences (NCATS)
# D1 potentiator = enhances dopamine response at the human D1 receptor. P21728. HEK293 TREx D1 cells, calcium flux, dopamine EC20 potentiation. potentiation, % at 10 µM. 360,000 tested, 0.036% active. AID 504651; in the data active = potentiation above about 30%; note: 0% is about no effect
# Target sequence (P21728 whole entry, looked up): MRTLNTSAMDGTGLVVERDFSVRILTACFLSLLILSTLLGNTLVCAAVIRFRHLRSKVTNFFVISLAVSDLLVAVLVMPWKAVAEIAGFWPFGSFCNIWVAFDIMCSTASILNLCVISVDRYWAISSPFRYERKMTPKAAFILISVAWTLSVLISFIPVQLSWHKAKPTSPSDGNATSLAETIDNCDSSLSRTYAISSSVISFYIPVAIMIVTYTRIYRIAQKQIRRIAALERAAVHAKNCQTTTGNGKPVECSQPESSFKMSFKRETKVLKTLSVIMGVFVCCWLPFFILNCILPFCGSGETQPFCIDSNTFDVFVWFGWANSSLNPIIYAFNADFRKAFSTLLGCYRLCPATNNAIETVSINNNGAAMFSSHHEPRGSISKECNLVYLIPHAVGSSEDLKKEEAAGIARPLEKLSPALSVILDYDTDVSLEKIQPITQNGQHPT
# TRPV1 PAM = enhances activation of the human vanilloid receptor TRPV1. TRPV1-expressing cells, Fluo-8 calcium influx, capsaicin EC20 potentiation. potentiation, % at 8.33 µM. 320,000 tested, 0.02% active. AID 540277; in the data active = potentiation above about 80%; inconclusive = between about 30% and that limit; note: 0% is about no effect
#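 TRPV1-expressing cells were cultured overnight at 35.5C and loaded with Fluo-8 calcium dye for 40 to 90 min at room temperature. After a 10 s baseline, compound was added and calcium influx was read kinetically for 3 min (ex 480/em 520 nm).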
# D1 agonist = activates the human D1 dopamine receptor; P21728; HEK293 T-REx D1 cells, calcium flux, agonist mode; activation, % at 2 µM; 360,000 tested, 1% active; AID 504660; in the data active = activation above about 30%; note: 0% is about no effect
#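 Inducible HEK293 T-REx D1 cells, force-coupled to calcium signalling, were plated at 4000 cells/well with tetracycline and held overnight at 30 C. After no-wash calcium dye loading, compound-evoked calcium rise over 180 s flagged agonists.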
# TRPV1 agonist = agonists of human vanilloid receptor 1 (TRPV1); TRPV1-expressing cells, Fluo-8 calcium influx, agonist mode; 320,000 tested, 0.19% active; activation, % at 8.33 µM; AID 540275; in the data active = activation above about 80%; inconclusive = between about 30% and that limit; note: 0% is about no effect
#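 Cells expressing TRPV1 were dye-loaded with Fluo-8 and read kinetically: 10 s baseline, 3 min after compound (agonist portion), then 2 min after EC20 capsaicin (allosteric enhancer portion). Calcium-bound dye fluorescence at 480/520 nm.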
# D1 antag = antagonists of human D1 dopamine receptor; P21728; HEK293 TREx D1 cells, calcium flux, dopamine EC80; hits give low values; activity change, negative = inhibition, % at 10 µM; 360,000 tested, 3.2% active; AID 504652; in the data active = activity change below about -30%; note: % is set by controls: 0 for no effect and ±100 for the full control effect
#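 Antagonism measured as reduced calcium response to an EC80 dopamine addition following 180 s compound pre-read; cells were inducible HEK293 Trex D1 plated overnight at 30 C, read kinetically at 1 cycle/sec.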
# * marks the source's active call; other numbers are inactive results; ? = inconclusive; . = no result shown. The list is not random: actives were taken first. Their share in the collection is about 4.2%.
SMILES,D1 potentiator,TRPV1 PAM,D1 agonist,TRPV1 agonist,D1 antag
Cc1ccc(-n2nc(CO)c(C(=O)NC(C)c3ccccc3)n2)cc1C (stereo not given),3.6,.,2.1,.,-15.4
Cc1cccc(N2CCN(C(=O)C3CCN(S(=O)(=O)c4ccc5c(c4)oc(=O)n5C)CC3)CC2)c1C,-0.3,.,5.7,.,-12.6
O=C(Cc1cccs1)Nc1nc2c(ccc3ccccc32)s1,-2.0,-4.5,6.6,80.6*,-1.0
NC(=O)c1cccc(C[C@H](C(=O)O)N2C(=O)c3ccc(C(=O)O)cc3C2=O)c1,3.2,.,3.8,.,-16.8
O=C(COC(=O)c1ccc(O)cc1)Nc1cccc(S(=O)(=O)N2CCCCC2)c1,-9.2,-15.6,21.4,25.5,-2.8
O=C(Nc1cccc([N+](=O)[O-])c1)c1cccc(C(=O)Nc2cccc([N+](=O)[O-])c2)c1,-0.9,26.0,18.7,3.1,-18.8
CCN(CC)c1ccc(/C=c2\sc3nnc(-c4ccccc4Cl)n3c2=O)cc1,-4.5,-1.5,59.0*,22.0,-8.2
O=C(CCc1nc(-c2cccs2)no1)Nc1ccc([N+](=O)[O-])cc1,-0.9,.,13.5,.,-28.1
CCc1ccccc1-n1c(SCC(=O)NC)nnc1-c1ccco1,-1.1,2.0,9.7,2.5,-37.3*
CC(=O)Nc1cnc(NC(=O)c2cccc(F)c2)cc1C,-2.6,-2.3,3.1,3.7,-36.0*
O=C(CSc1cc([N+](=O)[O-])cc(S(=O)(=O)Cc2ccccc2)c1)NC1CC1,-8.7,12.7,2.1,0.4,-40.0*
CCOC(=O)CNC(=O)CSc1cn(CC(=O)N2CCCCCC2)c2ccccc12,-2.5,.,2.2,.,-3.5
CCc1ccc(NC(=O)Cn2cnc3sc(C)c(S(=O)(=O)N4CCN(c5ccccc5OC)CC4)c3c2=O)cc1,-1.0,.,1.1,.,-2.0
CC(NC(=O)CCC(=O)NC(C)c1ccccc1)c1ccccc1 (stereo not given),1.8,13.5,1.0,0.3,7.5
CCOc1ccc(NC(=O)CSC2=Nc3ccccc3C3=NC(CC(=O)NCc4ccc5c(c4)OCO5)C(=O)N23)cc1 (stereo not given),-4.1,.,1.1,.,-30.1*
Cc1ccc(/C=N/NC(=O)c2nnn(-c3nonc3N)c2-c2ccccc2)o1,-4.2,10.8,34.4*,8.0,-14.6
O=C(Nc1cccc([N+](=O)[O-])c1)N1CCN(c2ccccc2)CC1,-5.2,-16.9,18.5,100.4*,-2.6
CCN(C(=O)CSc1nc(C)nc2sc(C)c(C)c12)C1CCS(=O)(=O)C1 (stereo not given),0.3,0.5,0.2,1.9,-32.8*
COc1ccc(CC(=O)NCc2ccccc2)cc1,-3.5,-8.3,1.5,7.0,-8.8
COc1cc(OC)cc(-c2nnc(SCc3c(F)cccc3Cl)o2)c1,-9.7,-2.4,11.9,11.1,-33.0*
N/C(=N\S(=O)(=O)c1cc(C(F)(F)F)cc(C(F)(F)F)c1)c1ccc(Cl)cc1,-6.8,-9.1,1.4,28.0,-77.5*
CC(C)Cc1csc(NC(=O)c2ccc(Cl)cc2)c1C(=O)O,-3.8,2.5,16.7,1.6,-31.3*
Cc1cccc(Cc2ccc(Cl)nn2)c1,-0.9,4.0,3.1,-3.4,-38.1*
O=C(C1CCC1)N1CCN(c2ccc(C(F)(F)F)cc2[N+](=O)[O-])CC1,-7.8,12.3,10.4,0.3,-39.7*
O=C(CSc1nc2c([nH]c3ccccc32)c(=O)n1-c1ccccc1)Nc1ccc(Cl)c(Cl)c1,-2.5,.,0.3,.,9.9
SMILES,D1 potentiator,TRPV1 PAM,D1 agonist,TRPV1 agonist,D1 antag
COc1ccc(-c2cn3c(n2)sc2cc(C(=O)NCCCc4ccccc4)ccc23)cc1,-2.6,.,-0.6,.,-1.3
COc1ccc(NS(=O)(=O)c2cccc(-c3nnc(-c4ccccc4)o3)c2)cc1,-2.5,-6.3,-0.5,1.4,-31.7*
Cc1cccc(C(=O)NCC(=O)N2CCN(S(=O)(=O)c3ccccc3)CC2)c1,-2.0,20.4,3.8,-2.1,0.4
CC(CC(=O)N1CCN(c2cccc(Cl)c2)CC1)S(=O)(=O)c1ccc2c(c1)NC(=O)CO2 (stereo not given),-5.6,11.7,10.4,8.7,-15.0
Cc1ccccc1N=C(NOCc1ccc(Cl)cc1Cl)c1nonc1N,-5.7,11.6,3.0,3.3,-47.9*
O=[N+]([O-])c1ccc(Nc2ccc(Cl)cc2)nc1,1.4,-2.3,1.6,3.3,6.5
COC(=O)c1ccccc1NC(=O)NC1CCCCC1,-5.1,12.5,4.8,19.2,-44.2*
CN(C)CCNC(=O)c1ccc2c(c1)N(Cc1c(F)cccc1Cl)C(=O)c1ccccc1S2,0.4,.,27.0,.,-5.5
Cc1ccccc1C(=O)NC1CC2CCCC(C1)N2Cc1ccccc1 (stereo not given),-7.8,8.9,1.2,0.8,-15.3
CCOc1ccccc1N1CCN(Cc2cn[nH]c2-c2ccc(F)cc2)CC1,4.5,.,42.8*,.,57.5
Cc1ccc(C)c(C(=O)c2c(N)c(-c3nc(-c4ccc5c(c4)OCO5)cs3)c3ccccn23)c1,2.9,.,0.4,.,15.4
CCN(CC)S(=O)(=O)c1ccc(N2CCN(CCO)CC2)nc1,-6.7,4.0,2.3,-2.0,-70.9*
CCCN(C(=O)Cn1cnc2sc(C)c(S(=O)(=O)N3CCN(c4ncccn4)CC3)c2c1=O)c1cccc(C)c1,0.7,.,-1.2,.,2.7
O=C(COc1ccc(Cl)cc1Cl)NC(=S)Nc1ccc(CN2CCOCC2)cc1,-4.7,2.4,13.5,4.5,-40.3*
COCCN1C(=S)N[C@@H](c2ccccc2)C(C(=O)OC)=C1C,-2.8,11.5,0.7,-0.3,6.7
Cc1ccc(NC(=O)c2ccc3c(c2)OCCO3)cc1C,-3.2,-30.4,-0.4,85.5*,-13.5
OC(COc1ccc(OCC(O)CN2CCCCC2)cc1)CN1CCCCC1 (stereo not given),4.5,?,6.2,0.2,-0.6
c1ccc(CNc2nc(NCc3ccccc3)c3ccccc3n2)cc1,3.4,13.7,38.5*,0.9,-34.8*
O=S(=O)(Cc1ccccc1)N1CCN(C/C=C/c2ccccc2)CC1,-12.3,14.6,47.4*,-2.0,-32.9*
CCC(C)NC(=O)c1ccc2c(c1)N=C(C)c1cc(C)ccc1S2 (stereo not given),-2.0,.,9.4,.,15.3
Nc1ncc(S(=O)(=O)Nc2ccc(F)cc2F)cn1,-1.9,.,-0.4,.,-13.9
O=C1CN(C(=O)Cc2ccccc2)C(c2ccc(F)cc2)c2cc(Br)ccc2N1 (stereo not given),4.3,.,1.9,.,-48.3*
COc1ccccc1N1CCN(C(=O)c2cc(-c3ccc(F)cc3)on2)CC1,0.8,16.8,3.3,2.4,1.6
